Test results as given in the supplement of paper PMC11732987, “Enantioselective OTUD7B fragment discovery through chemoproteomics screening and high-throughput optimisation” (Communications Chemistry, 2025).
Unmarked numbers belong to inactive results.

Legend:
Assay in all cases: log2 ratio of Biotin-Ahx-Ub-VS probe labelling (fragment/DMSO); higher = less target engagement (more negative = stronger competition), active = hit call of the paper (q ≤ 0.05, log2 ratio ≤ -1)
Details in all cases: compound concentration: 200 uM; treatment time: 3 h
ALG13 = biological target: T1, ALG13 (UniProt Q9NP73)
T1 sequence (whole entry): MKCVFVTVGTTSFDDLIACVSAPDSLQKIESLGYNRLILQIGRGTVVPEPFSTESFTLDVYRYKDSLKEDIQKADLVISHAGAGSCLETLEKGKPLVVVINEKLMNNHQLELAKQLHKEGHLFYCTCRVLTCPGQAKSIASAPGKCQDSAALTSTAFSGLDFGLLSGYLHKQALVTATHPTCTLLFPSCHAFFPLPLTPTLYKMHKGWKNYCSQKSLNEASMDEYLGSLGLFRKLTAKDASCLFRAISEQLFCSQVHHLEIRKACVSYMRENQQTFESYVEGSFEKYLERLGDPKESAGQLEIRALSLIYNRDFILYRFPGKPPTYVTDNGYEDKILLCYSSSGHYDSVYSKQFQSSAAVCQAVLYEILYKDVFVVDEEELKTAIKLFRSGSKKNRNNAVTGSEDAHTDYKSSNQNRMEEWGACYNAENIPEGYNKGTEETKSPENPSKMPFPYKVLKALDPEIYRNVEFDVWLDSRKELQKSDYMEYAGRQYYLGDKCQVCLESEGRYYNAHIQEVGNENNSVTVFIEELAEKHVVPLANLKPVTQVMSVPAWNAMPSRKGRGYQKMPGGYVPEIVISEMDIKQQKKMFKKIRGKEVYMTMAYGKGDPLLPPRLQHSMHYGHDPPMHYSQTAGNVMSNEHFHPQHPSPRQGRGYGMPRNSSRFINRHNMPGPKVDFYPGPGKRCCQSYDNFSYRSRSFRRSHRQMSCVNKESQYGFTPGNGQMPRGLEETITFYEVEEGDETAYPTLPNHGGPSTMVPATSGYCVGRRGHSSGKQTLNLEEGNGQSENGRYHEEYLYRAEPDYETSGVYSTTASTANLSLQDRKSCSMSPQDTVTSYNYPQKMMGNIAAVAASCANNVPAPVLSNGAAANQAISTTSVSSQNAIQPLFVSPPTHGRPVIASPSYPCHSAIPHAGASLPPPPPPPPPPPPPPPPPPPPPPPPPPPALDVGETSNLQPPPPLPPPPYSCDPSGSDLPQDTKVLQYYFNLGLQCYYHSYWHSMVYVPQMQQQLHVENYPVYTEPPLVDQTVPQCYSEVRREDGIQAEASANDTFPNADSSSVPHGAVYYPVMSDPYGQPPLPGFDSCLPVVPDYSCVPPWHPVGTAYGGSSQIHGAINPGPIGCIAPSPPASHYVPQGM
Summary of the method: (§1)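 Using Biotin-Ahx-Ub-VS at 0.5 µM final for 1 h, DUBs were labelled in HEK293T lysate (495 µg per sample) that had first been treated in triplicate with fragment at 200 µM or vehicle for 3 h. NeutrAvidin enrichment, LysC and trypsin digestion and diaPASEF LC-MS/MS followed. Spectronaut label-free quantities were global-median-normalised. Values are average log2 fragment/vehicle ratios by unpaired t-test, using proteins with ≥2 unique peptides.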

ATXN3 = ATXN3 (UniProt P54252)
Summary of the method: as §1

BAP1 = biological target: T2, BAP1 (UniProt Q92560)
T2 sequence (whole entry): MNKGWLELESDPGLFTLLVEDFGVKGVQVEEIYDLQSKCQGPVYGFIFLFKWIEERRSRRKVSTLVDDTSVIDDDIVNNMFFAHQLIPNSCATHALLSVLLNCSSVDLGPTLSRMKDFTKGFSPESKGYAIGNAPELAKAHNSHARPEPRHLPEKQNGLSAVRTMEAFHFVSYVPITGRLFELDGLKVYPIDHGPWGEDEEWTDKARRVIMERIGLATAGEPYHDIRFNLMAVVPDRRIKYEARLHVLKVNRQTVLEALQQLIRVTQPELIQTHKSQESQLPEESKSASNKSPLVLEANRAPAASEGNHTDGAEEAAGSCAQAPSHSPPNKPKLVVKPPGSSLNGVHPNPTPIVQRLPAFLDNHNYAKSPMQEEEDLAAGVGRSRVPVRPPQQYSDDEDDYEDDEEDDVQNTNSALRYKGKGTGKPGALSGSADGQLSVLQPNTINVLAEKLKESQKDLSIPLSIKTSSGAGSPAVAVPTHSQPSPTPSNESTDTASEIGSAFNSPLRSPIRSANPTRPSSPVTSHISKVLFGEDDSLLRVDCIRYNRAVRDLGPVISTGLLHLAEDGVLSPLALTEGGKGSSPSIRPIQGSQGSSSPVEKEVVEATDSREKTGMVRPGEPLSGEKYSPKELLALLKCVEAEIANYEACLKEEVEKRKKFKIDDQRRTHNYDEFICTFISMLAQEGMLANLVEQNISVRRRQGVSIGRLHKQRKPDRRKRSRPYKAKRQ
Summary of the method: as §1

EIF3F = EIF3F (UniProt O00303)
Summary of the method: as §1

EIF3H = EIF3H (UniProt O15372)
Summary of the method: as §1

FAM105A = biological target: T3, FAM105A (UniProt Q9NUU6)
T3 sequence (whole entry): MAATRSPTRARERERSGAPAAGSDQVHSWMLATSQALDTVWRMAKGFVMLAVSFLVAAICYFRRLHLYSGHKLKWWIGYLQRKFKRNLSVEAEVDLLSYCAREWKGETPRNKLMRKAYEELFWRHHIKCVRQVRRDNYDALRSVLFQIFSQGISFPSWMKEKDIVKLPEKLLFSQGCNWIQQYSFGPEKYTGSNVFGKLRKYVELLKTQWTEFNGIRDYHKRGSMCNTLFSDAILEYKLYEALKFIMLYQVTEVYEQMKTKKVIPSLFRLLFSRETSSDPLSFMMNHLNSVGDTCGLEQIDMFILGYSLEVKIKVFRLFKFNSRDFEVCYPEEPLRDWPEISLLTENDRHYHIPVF
Summary of the method: as §1

OTUB1 = OTUB1 (UniProt Q96FW1)
Summary of the method: as §1

OTUD4 = biological target: T4, OTUD4 (UniProt Q01804)
T4 sequence (whole entry): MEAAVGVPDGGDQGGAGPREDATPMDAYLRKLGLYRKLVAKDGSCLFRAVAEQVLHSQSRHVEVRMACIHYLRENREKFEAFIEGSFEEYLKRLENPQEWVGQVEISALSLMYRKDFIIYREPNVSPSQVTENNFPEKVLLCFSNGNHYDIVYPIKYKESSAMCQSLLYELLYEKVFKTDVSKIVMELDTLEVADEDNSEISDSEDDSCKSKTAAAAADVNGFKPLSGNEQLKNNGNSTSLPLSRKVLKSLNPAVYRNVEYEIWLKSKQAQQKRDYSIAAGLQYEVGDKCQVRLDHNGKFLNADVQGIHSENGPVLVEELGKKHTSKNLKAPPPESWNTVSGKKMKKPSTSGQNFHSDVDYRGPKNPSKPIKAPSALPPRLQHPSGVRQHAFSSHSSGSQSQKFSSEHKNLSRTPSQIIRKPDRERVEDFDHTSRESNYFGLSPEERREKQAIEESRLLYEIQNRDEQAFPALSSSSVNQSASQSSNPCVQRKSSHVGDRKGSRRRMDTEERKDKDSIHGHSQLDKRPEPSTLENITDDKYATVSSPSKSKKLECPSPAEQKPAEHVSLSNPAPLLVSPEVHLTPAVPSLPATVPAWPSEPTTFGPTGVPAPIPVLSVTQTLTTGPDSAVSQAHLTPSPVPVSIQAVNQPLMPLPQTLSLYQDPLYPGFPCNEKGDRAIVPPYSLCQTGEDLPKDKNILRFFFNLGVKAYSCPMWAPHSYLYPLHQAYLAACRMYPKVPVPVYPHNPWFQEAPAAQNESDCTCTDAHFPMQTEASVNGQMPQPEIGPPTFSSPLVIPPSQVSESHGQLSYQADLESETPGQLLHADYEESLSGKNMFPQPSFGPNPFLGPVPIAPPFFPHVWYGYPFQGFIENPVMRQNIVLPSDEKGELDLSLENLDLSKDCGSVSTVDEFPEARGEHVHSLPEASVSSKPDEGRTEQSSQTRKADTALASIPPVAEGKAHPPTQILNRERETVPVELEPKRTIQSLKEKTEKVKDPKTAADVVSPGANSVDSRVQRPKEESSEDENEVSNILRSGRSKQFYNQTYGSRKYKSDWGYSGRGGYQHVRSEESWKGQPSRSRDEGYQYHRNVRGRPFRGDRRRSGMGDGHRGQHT
Summary of the method: as §1

OTUD5 = biological target: T5, OTUD5 (UniProt Q96G74)
T5 sequence (whole entry): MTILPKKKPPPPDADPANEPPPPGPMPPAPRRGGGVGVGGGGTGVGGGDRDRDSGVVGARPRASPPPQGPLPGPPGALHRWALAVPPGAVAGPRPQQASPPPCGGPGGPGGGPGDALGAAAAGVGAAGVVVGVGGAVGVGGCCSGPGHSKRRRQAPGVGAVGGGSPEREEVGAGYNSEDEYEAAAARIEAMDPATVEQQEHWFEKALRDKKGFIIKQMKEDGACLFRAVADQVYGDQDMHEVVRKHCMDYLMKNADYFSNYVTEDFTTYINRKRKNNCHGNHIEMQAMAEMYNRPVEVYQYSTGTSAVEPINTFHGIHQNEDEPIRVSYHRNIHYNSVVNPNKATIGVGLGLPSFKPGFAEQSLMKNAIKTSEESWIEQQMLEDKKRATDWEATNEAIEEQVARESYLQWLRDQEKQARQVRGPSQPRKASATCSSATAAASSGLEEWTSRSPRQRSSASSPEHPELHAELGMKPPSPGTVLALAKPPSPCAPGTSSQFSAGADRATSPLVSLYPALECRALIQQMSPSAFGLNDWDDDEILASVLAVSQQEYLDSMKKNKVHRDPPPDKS
Summary of the method: as §1

Sequence of ATXN3 (P54252 whole entry): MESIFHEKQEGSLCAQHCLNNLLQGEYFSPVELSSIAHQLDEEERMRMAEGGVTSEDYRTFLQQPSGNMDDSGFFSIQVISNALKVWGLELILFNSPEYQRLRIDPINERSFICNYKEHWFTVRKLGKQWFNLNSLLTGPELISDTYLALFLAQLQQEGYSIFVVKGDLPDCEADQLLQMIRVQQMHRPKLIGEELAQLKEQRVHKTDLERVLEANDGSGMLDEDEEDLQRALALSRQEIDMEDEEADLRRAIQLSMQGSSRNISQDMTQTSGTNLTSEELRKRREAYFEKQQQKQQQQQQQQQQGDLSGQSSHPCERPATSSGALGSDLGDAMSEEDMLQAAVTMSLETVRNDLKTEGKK
Sequence of OTUB1 (Q96FW1 whole entry): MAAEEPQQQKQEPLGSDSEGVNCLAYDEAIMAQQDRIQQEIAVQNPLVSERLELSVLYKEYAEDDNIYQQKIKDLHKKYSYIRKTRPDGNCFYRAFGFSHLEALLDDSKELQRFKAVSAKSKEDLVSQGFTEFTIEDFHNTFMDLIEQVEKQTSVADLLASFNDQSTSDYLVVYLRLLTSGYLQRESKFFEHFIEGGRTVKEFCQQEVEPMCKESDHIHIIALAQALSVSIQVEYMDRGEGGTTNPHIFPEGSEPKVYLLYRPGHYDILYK
Sequence of EIF3F (O00303 whole entry): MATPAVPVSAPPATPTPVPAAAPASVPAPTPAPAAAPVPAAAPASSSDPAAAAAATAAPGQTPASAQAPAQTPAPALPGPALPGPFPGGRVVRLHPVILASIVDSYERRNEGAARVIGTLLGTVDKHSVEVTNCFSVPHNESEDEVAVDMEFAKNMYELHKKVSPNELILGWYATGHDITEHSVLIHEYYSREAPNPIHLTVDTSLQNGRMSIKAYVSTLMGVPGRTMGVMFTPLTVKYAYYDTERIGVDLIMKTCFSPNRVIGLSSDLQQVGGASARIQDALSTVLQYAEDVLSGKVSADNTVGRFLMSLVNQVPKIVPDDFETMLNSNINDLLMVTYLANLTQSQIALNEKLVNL
Sequence of EIF3H (O15372 whole entry): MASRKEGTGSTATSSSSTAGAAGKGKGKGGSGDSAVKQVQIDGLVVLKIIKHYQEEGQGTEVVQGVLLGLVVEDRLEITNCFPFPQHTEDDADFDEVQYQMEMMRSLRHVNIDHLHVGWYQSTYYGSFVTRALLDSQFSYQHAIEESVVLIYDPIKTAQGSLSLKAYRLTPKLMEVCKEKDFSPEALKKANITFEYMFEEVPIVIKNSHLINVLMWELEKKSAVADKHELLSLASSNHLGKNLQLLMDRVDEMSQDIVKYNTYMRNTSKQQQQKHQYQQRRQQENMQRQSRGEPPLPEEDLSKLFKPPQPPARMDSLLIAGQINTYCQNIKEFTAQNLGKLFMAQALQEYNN

## Cc1ccccc1C1(CNC(=O)CCl)CCOCC1
ALG13
  log2 ratio of Biotin-Ahx-Ub-VS probe labelling: 0.22
ATXN3
  log2 ratio of Biotin-Ahx-Ub-VS probe labelling: -0.273
BAP1
  log2 ratio of Biotin-Ahx-Ub-VS probe labelling: -1.23 (active)
EIF3F
  log2 ratio of Biotin-Ahx-Ub-VS probe labelling: 0.0678
EIF3H
  log2 ratio of Biotin-Ahx-Ub-VS probe labelling: 0.00175
FAM105A
  log2 ratio of Biotin-Ahx-Ub-VS probe labelling: 0.0441
OTUB1
  log2 ratio of Biotin-Ahx-Ub-VS probe labelling: -0.0623
OTUD4
  log2 ratio of Biotin-Ahx-Ub-VS probe labelling: -0.322
OTUD5
  log2 ratio of Biotin-Ahx-Ub-VS probe labelling: -0.157
